Assay results published in PubChem BioAssay (Tox21).
Several values for one entry are separate records, joined by “and”; a condition that tells them apart may be missing. Equal values may be shown once. Results filed as inconclusive are left out. A call without a number means that no potency is given here. Activity calls are given as the source filed them. Unless noted, calls come from the whole dose curve; as a rule, active = well fitted curve in the direction sought with a large enough effect in the repeat runs; inconclusive = weak or mixed curves; inactive = no such curve, though single readings can be large; an effect the other way counts as inactive or inconclusive.

How the values were obtained:
[1] = qHTS assay to identify small molecule antagonists of the glucocorticoid receptor (GR) signaling pathway - cell viability counter screen (AID 720693); note: nearly all actives have a fitted effect of over 55% in size; note: potency is the fitted concentration of half-maximal effect
[2] = qHTS assay for identifying genotoxic compounds that show differential cytotoxicity against isogenic chicken DT40 cell lines with known DNA damage response pathways - wild type cell line (AID 743012); note: nearly all actives have a fitted effect of over 60% in size; note: potency is the fitted concentration of half-maximal effect
Summary of the method: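 Luminescent ATP viability signal (CellTiter-Glo, 30 min RT) recorded after wild type DT40 cells were incubated with compounds for 40 h at 37 C/5% CO2.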

[3] = qHTS assay for identifying genotoxic compounds that show differential cytotoxicity against isogenic chicken DT40 cell lines with known DNA damage response pathways - Rev3 mutant cell line (AID 743014); note: nearly all actives have a fitted effect of over 55% in size; note: potency is the fitted concentration of half-maximal effect
[4] = qHTS assay for identifying genotoxic compounds that show differential cytotoxicity against isogenic chicken DT40 cell lines with known DNA damage response pathways - Rad54/Ku70 mutant cell line (AID 743015); note: nearly all actives have a fitted effect of over 60% in size; note: potency is the fitted concentration of half-maximal effect
[5] = qHTS assay to identify small molecule antagonists of the androgen receptor (AR) signaling pathway - cell viability counter screen (AID 743033; note: nearly all actives have a fitted effect of over 45% in size)
[6] = target: Androgen receptor (Homo sapiens) (UniProt P10275); test: qHTS assay to identify small molecule antagonists of the androgen receptor (AR) signaling pathway (AID 743035; active = well fitted inhibition curve with a large enough effect in the signal ratio in the repeat runs, not every such curve was filed as active; the % refers to the signal ratio; note: potency is the fitted concentration of half-maximal effect)
Androgen receptor (Homo sapiens), sequence (P10275 whole entry, looked up): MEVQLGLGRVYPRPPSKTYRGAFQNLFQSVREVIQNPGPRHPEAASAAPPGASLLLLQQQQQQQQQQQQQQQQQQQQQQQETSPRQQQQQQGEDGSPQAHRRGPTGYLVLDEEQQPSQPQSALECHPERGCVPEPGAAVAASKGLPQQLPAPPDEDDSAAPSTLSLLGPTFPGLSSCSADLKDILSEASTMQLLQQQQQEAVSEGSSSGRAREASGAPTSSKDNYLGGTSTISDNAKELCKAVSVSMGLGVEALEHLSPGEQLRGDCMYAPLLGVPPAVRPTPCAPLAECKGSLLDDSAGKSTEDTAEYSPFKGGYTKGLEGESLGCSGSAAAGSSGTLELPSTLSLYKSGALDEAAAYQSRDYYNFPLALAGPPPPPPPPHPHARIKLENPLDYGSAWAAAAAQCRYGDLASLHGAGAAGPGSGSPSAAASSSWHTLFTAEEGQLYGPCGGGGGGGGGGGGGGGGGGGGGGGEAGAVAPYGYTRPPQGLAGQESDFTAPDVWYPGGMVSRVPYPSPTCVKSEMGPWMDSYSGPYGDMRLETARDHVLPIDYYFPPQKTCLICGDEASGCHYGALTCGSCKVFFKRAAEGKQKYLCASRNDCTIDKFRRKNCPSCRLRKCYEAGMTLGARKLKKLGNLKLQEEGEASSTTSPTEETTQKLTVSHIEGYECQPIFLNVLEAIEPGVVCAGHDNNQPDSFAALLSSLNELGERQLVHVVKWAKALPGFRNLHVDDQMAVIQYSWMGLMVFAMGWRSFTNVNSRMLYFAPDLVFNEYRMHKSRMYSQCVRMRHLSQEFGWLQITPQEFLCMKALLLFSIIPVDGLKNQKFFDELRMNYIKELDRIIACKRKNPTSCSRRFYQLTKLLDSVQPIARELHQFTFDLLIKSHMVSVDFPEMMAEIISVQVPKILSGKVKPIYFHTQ
Summary of the method: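 Quantitative HTS of the Tox21 10K library used HEK293 AR-UAS-bla cells stimulated with R1881 alongside compound for 16 h at 37C, followed by beta-lactamase FRET detection (LiveBLAzer B/G, 2 h, RT).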

[7] = target: Androgen receptor (Homo sapiens) (UniProt P10275); test: qHTS assay to identify small molecule agonists of the androgen receptor (AR) signaling pathway (AID 743036; active = well fitted activation curve with a large enough effect in the signal ratio in the repeat runs, with a control signal flat, not every such curve was filed as active; the % refers to the signal ratio; note: potency is the fitted concentration of half-maximal effect)
Summary of the method: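 Quantitative HTS of the Tox21 10K library in HEK293 cells bearing a stably integrated UAS-controlled beta-lactamase reporter. Compound exposure lasted 16 h at 37C. Reporter activity was detected by FRET substrate fluorescence after 2 h at room temperature.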

[8] = target: Androgen receptor (Homo sapiens) (UniProt P10275); test: qHTS assay to identify small molecule agonists of the androgen receptor (AR) signaling pathway using the MDA cell line (AID 743040; note: nearly all actives have a fitted effect of over 20% in size; note: potency is the fitted concentration of half-maximal effect)
Summary of the method: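 Luciferase agonist assay: 16 h compound exposure at 37C without CO2 in MDA-kb2 AR-luc cells, whose MMTV promoter responds to both AR and GR. Luminescence measured after 30 min room-temperature incubation with ONE-Glo.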

[9] = qHTS assay to identify small molecule antagonists of the androgen receptor (AR) signaling pathway using the MDA cell line - cell viability counter screen (AID 743041; note: nearly all actives have a fitted effect of over 45% in size)
Summary of the method: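 Viability read by CellTiter-Fluor fluorescence in the same wells as the antagonist screen, added after 15.5 h of a 16 h, 37C exposure. Human breast carcinoma MDA-kb2 AR-luc cells, compounds co-dosed with agonist R1881.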

[10] = target: Androgen receptor (Homo sapiens) (UniProt P10275); test: qHTS assay to identify small molecule antagonists of the androgen receptor (AR) signaling pathway using the MDA cell line (AID 743042; note: nearly all actives have a fitted effect of over 55% in size)
Summary of the method: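 Antagonist mode: compounds plus R1881 agonist added to MDA-kb2 AR-luc cells, incubated 16 h at 37C. Luciferase reporter luminescence quantified, with multiplexed CellTiter-Fluor readout for cell viability.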

| Compound | Potency [1] | Potency [2] | Potency [3] | Potency [4] | Potency [5] | Potency [6] | Potency [7] | Potency [8] | Potency [9] | Potency [10] |
| --- | --- | --- | --- | --- | --- | --- | --- | --- | --- | --- |
| C[C@H](O)[C@H](O)[C@H]1CNc2nc(N)[nH]c(=O)c2N1 | inactive | inactive | inactive | inactive | inactive | – | – | – | – | – |
| CCC(C)(C)OC(=O)N[C@@H](Cc1c[nH]c2ccccc12)C(=O)N[C@@H](CCSC)C(=O)N[C@@H](CC(=O)O)C(=O)N[C@@H](Cc1ccccc1)C(N)=O | inactive | inactive | inactive | inactive | inactive | – | – | – | – | – |
| CCCC(=O)O[C@]1(C(=O)COC(C)=O)CC[C@H]2[C@@H]3C[C@H](F)C4=CC(=O)C=C[C@]4(C)[C@@]3(F)[C@@H](O)C[C@@]21C | inactive | 26.6 µM (active) | 29.8 µM (active) | 29.8 µM (active) | inactive | – | – | – | – | – |
| CCOC(=O)Cc1cccc(-c2cc(CCCCCCc3ccc(O[C@H]4O[C@H](COC(C)=O)[C@@H](OC(C)=O)[C@H](OC(C)=O)[C@@H]4OC(C)=O)c(-c4cccc(CC(=O)OCC)c4)c3)ccc2O[C@H]2O[C@H](COC(C)=O)[C@@H](OC(C)=O)[C@H](OC(C)=O)[C@@H]2OC(C)=O)c1 | inactive | inactive | inactive | inactive | inactive | – | – | – | – | – |
| CC(C)(C)C1(O)CCN2CC3c4ccccc4CCc4cccc(c43)C2C1 (configuration not stated) | inactive | 9.44 µM (active) | 11.9 µM (active) | 11.9 µM (active) | inactive | – | – | – | – | – |
| CN1[C@@H]2CCC[C@H]1CC(NC(=O)c1nn(C)c3ccccc13)C2 (some centres not stated) | inactive | inactive | inactive | inactive | inactive | – | – | – | – | – |
| CC(C)CCCC(C)NC(C)C (configuration not stated) | inactive | inactive | inactive | inactive | inactive | inactive | inactive | inactive | inactive | inactive |
| CCN(CC)CCC(=O)N1c2ccccc2Sc2ccc(C(F)(F)F)cc21 | inactive | 5.96 µM (active) | 10.6 µM (active) | 8.41 µM (active) | inactive | – | – | – | – | – |
| CCC(C)[C@H]1O[C@]2(C=C[C@@H]1C)C[C@@H]1C[C@@H](C/C=C(\C)[C@@H](O[C@H]3C[C@H](OC)[C@@H](O[C@H]4C[C@H](OC)[C@H](NC(C)=O)[C@H](C)O4)[C@H](C)O3)[C@@H](C)/C=C/C=C3\CO[C@@H]4[C@H](O)C(C)=C[C@@H](C(=O)O1)[C@]34O)O2 (some centres not stated) | 7.56 µM (active) and 19 µM (active) | 841 nM (active) and 1.68 µM (active) | 1.33 µM (active) and 2.98 µM (active) | 1.68 µM (active) and 3.35 µM (active) | inactive | – | – | – | – | – |
| CCCC(=O)N1CCCN(c2nc(N)c3cc(OC)c(OC)cc3n2)CC1 | inactive | inactive | inactive | inactive | inactive | inactive | inactive | inactive | inactive | inactive |
| Cc1ccccc1OCC(O)CNCCOc1ccc(C(N)=O)cc1 (configuration not stated) | inactive | inactive | inactive | inactive | inactive | – | – | – | – | – |
| CCOC(=O)[C@@H](N)CS | inactive | inactive | inactive | inactive | inactive | – | – | – | – | – |
| Cc1ccc(/C(=C\CN2CCCC2)c2cccc(/C=C/C(=O)O)n2)cc1 | inactive | inactive | inactive | inactive | inactive | – | – | – | – | – |
| CN1CC(O)c2cc(N=NC(N)=O)c(O)cc21 (configuration not stated) | inactive | inactive | inactive | inactive | inactive | – | – | – | – | – |
| CC1(C)N=C(N)N=C(N)N1c1ccc(Cl)cc1 | inactive | 0.422 µM (active) | 0.422 µM (active) | 1.19 µM (active) | – | – | – | – | – | – |
| COc1cc(S(C)=O)ccc1-c1nc2ncccc2[nH]1 (configuration not stated) | inactive | inactive | inactive | inactive | inactive | – | – | – | – | – |
| CN[C@@H]1CCc2[nH]c3ccc(C(N)=O)cc3c2C1 | inactive | inactive | inactive | inactive | inactive | – | – | – | – | – |
| CCCC(=O)O[C@]1(C(=O)COC(=O)CC)[C@@H](C)C[C@H]2[C@@H]3CCC4=CC(=O)C=C[C@]4(C)[C@@]3(F)[C@@H](O)C[C@@]21C | inactive | 29.8 µM (active) | 29.8 µM (active) | 26.6 µM (active) | inactive | – | – | – | – | – |
| C#C[C@]1(O)CC[C@H]2[C@@H]3CCC4=C/C(=N/O)CC[C@@H]4[C@H]3CC[C@@]21CC | inactive | 16.8 µM (active) | 23.7 µM (active) | 21.1 µM (active) | inactive | 26.8 µM (active) | 4.25 µM (active) | 0.0335 µM (active) | – | – |
| CCC(=O)c1ccc2c(c1)N(CCCN1CCN(CCO)CC1)c1ccccc1S2 | inactive | 2.66 µM (active) | 2.66 µM (active) | – | – | – | – | – | – | – |
| O=C(c1cc2ccccc2o1)N1CCN(Cc2ccccc2)CC1 | inactive | 26.6 µM (active) | 29.8 µM (active) | 29.8 µM (active) | inactive | – | – | – | – | – |
| C[Se]CCC(N)C(=O)O (configuration not stated) | inactive | inactive | inactive | inactive | – | – | – | – | – | – |
| NC(=O)Oc1ccc(Cc2ccccc2)cc1 | inactive | inactive | inactive | inactive | – | – | – | – | – | – |
| O=P(O)(O)OC(CO)CO | inactive | inactive | inactive | inactive | inactive | – | – | – | – | – |
| Cc1ccc(S(=O)(=O)NC(=O)N[C@@H](C)Cc2ccccc2)cc1 | inactive | inactive | inactive | inactive | inactive | – | – | – | – | – |
| CN=C(NC)NCc1ccccc1 | inactive | inactive | inactive | inactive | inactive | – | – | – | – | – |
| CN1CCCC(CN2c3ccccc3Sc3ccccc32)C1 (configuration not stated) | inactive | 7.5 µM (active) | 8.41 µM (active) | 9.44 µM (active) | inactive | – | – | – | – | – |
| CN(C)CCC=C1c2ccccc2C(C)(C)c2ccccc21 | inactive | 9.44 µM (active) | 13.3 µM (active) | 13.3 µM (active) | – | – | – | – | – | – |
